From PubChem BioAssay AID1159580 (chemical genetic matrix, 2015)
Values joined by “and” are separate entries in the source; they are usually repeats but may differ in a detail not shown here. Equal values may be shown once. Out of some 5,500 compounds screened, about 2,000 (36%) were called active. About 18% were inconclusive and are not listed. Cut-off read from the data, not from the text of the source: active = normalized growth mostly below about 0.91 (no sharp cut-off); inconclusive = no clear call, values can overlap the other calls; inactive = mostly above about 0.92. The list shows a part of the results.

Experiment: chemical genetic growth profiling, strain panel (AID 1159580);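 note: tested at 20 µM; growth read once vehicle control cultures reached saturation at 30 °C; 1 = growth at the plate median or of vehicle wells; lower values mean less growth of the strain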
Details: S. cerevisiae deletion strains, growth OD

Measured: normalized growth

c1cncc(C2CCCCN2)c1 (configuration not stated)
inactive: locus YAL021C, strain ccr4, stronger effect = lower value 0.986 | locus YAL026C, strain drs2, stronger effect = lower value 0.999 | locus YAL030W, strain snc1, stronger effect = lower value 1 | locus YBL061C, strain skt5, stronger effect = lower value 0.995 | locus YBR009C, strain hhf1, stronger effect = lower value 0.995 | locus YBR021W, strain FUR4, stronger effect = lower value 1.02 | locus YBR023C, strain chs3, stronger effect = lower value 0.998 | locus YBR171W, strain sec66, stronger effect = lower value 0.985 | locus YBR229C, strain ROT2, stronger effect = lower value 1.02 | locus YBR231C, strain swc5, stronger effect = lower value 0.991 | locus YBR279W, strain paf1, stronger effect = lower value 0.99 | locus YCL011C, strain gbp2, stronger effect = lower value 0.997 | locus YCL016C, strain dcc1, stronger effect = lower value 0.996 | locus YCL029C, strain bik1, stronger effect = lower value 0.982 | locus YCL061C, strain MRC1, stronger effect = lower value 0.988 | locus YCL069W, strain vba3, stronger effect = lower value 0.993 | locus YCR088W, strain abp1, stronger effect = lower value 0.993 | locus YDL005C, strain med2, stronger effect = lower value 0.997 | locus YDL035C, strain GPR1, stronger effect = lower value 1.04 | locus YDL040C, strain nat1, stronger effect = lower value 0.992 | locus YDL074C, strain BRE1, stronger effect = lower value 1.01 | locus YDL101C, strain DUN1, stronger effect = lower value 1.01 | locus YDL185W, strain tfp1, stronger effect = lower value 1 | locus YDL192W, strain arf1, stronger effect = lower value 0.998 | locus YDR001C, strain nth1, stronger effect = lower value 0.991 | locus YDR069C, strain doa4, stronger effect = lower value 0.988 | locus YDR101C, strain arx1, stronger effect = lower value 0.971 | locus YDR137W, strain rgp1, stronger effect = lower value 0.996 | locus YDR159W, strain sac3, stronger effect = lower value 0.979 | locus YDR162C, strain NBP2, stronger effect = lower value 1 | locus YDR195W, strain ref2 0.98 | locus YDR297W, strain sur2, stronger effect = lower value 0.986 | locus YDR318W, strain mcm21, stronger effect = lower value 1.01 | locus YDR334W, strain swr1, stronger effect = lower value 0.99 | locus YDR335W, strain msn5, stronger effect = lower value 0.994 | locus YDR388W, stronger effect = lower value 0.996 | locus YDR392W, strain spt3, stronger effect = lower value 0.99 | locus YDR502C, strain sam2, stronger effect = lower value 0.995 | locus YEL003W, strain gim4, stronger effect = lower value 1.01 | locus YEL037C, strain rad23, stronger effect = lower value 0.999 | locus YEL061C, strain CIN8 (second series), stronger effect = lower value 0.992 | locus YEL061C, strain CIN8, stronger effect = lower value 0.999 | locus YER015W, strain faa2, stronger effect = lower value 0.997 | locus YER016W, strain bim1, stronger effect = lower value 0.995 | locus YER110C, stronger effect = lower value 0.98 | locus YER111C, strain swi4, stronger effect = lower value 0.989 | locus YER155C, strain BEM2 (second series), stronger effect = lower value 0.996 | locus YER155C, strain BEM2, stronger effect = lower value 1.01 | locus YER167W, strain BCK2, stronger effect = lower value 0.993 | locus YFR010W, strain ubp6, stronger effect = lower value 0.989 | locus YGL078C, strain dbp3, stronger effect = lower value 1 | locus YGL086W, strain mad1, stronger effect = lower value 0.978 | locus YGL167C, strain pmr1, stronger effect = lower value 0.989 | locus YGL173C, strain kem1, stronger effect = lower value 0.984 | locus YGL227W, strain vid30, stronger effect = lower value 0.983 | locus YGL240W, strain doc1, stronger effect = lower value 0.981 | locus YGL248W, strain PDE1, stronger effect = lower value 1.03 | locus YGL253W, strain hxk2, stronger effect = lower value 0.986 | locus YGR078C, strain PAC10, stronger effect = lower value 1.01 | locus YGR135W, strain pre9, stronger effect = lower value 0.999 | locus YGR252W, strain gcn5, stronger effect = lower value 0.969 | locus YHR013C, strain ard1, stronger effect = lower value 1 | locus YHR027C, strain rpn1, stronger effect = lower value 0.985 | locus YHR030C, strain SLT2, stronger effect = lower value 1.01 and 1.02 | locus YHR079C, strain IRE1 (second series), stronger effect = lower value 0.998 | locus YHR079C, strain IRE1, stronger effect = lower value 1 | locus YHR094C, strain hxt1, stronger effect = lower value 0.996 | locus YHR129C, strain ARP1, stronger effect = lower value 1 | locus YHR142W, strain chs7, stronger effect = lower value 0.985 | locus YHR200W, strain rpn10, stronger effect = lower value 0.999 | locus YIL066C, strain RNR3, stronger effect = lower value 1.01 | locus YIL073C, strain SPO22, stronger effect = lower value 0.996 | locus YIL125W, strain kgd1, stronger effect = lower value 0.986 | locus YIR030C, strain dcg1, stronger effect = lower value 0.988 | locus YJL092W, strain hpr5, stronger effect = lower value 0.995 | locus YJL095W, strain BCK1 (second series), stronger effect = lower value 1.01 | locus YJL095W, strain BCK1, stronger effect = lower value 1.05 and 0.994 | locus YJL115W, strain asf1, stronger effect = lower value 0.986 | locus YJL129C, strain trk1, stronger effect = lower value 0.999 | locus YJL134W, strain LCB3, stronger effect = lower value 1.01 | locus YJL154C, strain vps35, stronger effect = lower value 0.991 | locus YJL164C, strain tpk1, stronger effect = lower value 0.998 | locus YJL166W, strain qcr8, stronger effect = lower value 0.993 | locus YJL168C, strain set2, stronger effect = lower value 0.995 | locus YJL187C, strain SWE1 (second series), stronger effect = lower value 1.03 | locus YJL187C, strain SWE1, stronger effect = lower value 1.01 | locus YJR043C, strain POL32, stronger effect = lower value 1.02
